In the library only some 2.9% were active in any assay of this set; here they are far more common.
CF NFkB inh = inhibitors of PAF-induced NF-kB signaling, primary screen, cell-based, GFP fluorescence, uHTS. 0.86% of 360,000 active. AID 588850, 2011. inhibition, % at 5 µM. KKLEB NF-kB-GFP reporter, GFP fluorescence overnight;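 active = at least 50% inhibition at 5 µM, scaled per plate between neutral and stimulator controls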;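 note: PAF is a Pseudomonas aeruginosa culture filtrate used as stimulus; plate controls were PAF-stimulated DMSO wells for no effect and unstimulated DMSO wells for full effect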
KKLEB tox = cytotoxicity in KKLEB CF airway cells, primary screen, cytotoxicity control for CF NF-kB inhibitor project, cell-based, uHTS, fluorescence assay plates | KKLEB CF airway cells viability, ATPlite luminescence, overnight; active compounds read low; cells stimulated with P. aeruginosa culture filtrate | AID 602141, 2011 | activity change (cytotoxicity), % at 5 µM | 0.36% of 360,000 active;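 active = corrected activity change at or below -50% at 5 µM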
MITF TRPM1 inh = inhibitors of MITF-dependent TRPM1 promoter reporter, primary screen, cell-based, SK-MEL-5, single point, luciferase; SK-MEL-5 TRPM1 promoter luciferase, 24 h; inhibition, % at 12.5 µM; 0.83% of 330,000 active; AID 488899, 2010;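 active = mean inhibition across replicates of 60% or more, whatever share of single replicates reaches that level; inconclusive = some that reach 60%, reason not given; inactive = mean inhibition across replicates below 60%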
Shn3 3UTR inh = reduction of Shn3 3'UTR firefly luciferase signal, primary screen, Schnurri-3 inhibitor project, cell-based, Clone20 osteoblasts, set 2; 0.52% of 360,000 active; Clone20 osteoblast Shn3 3'UTR firefly luciferase, 24 h; AID 588674, 2011; inhibition, % at 12.5 µM;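 active = mean inhibition of at least 75% with every replicate also reaching 75%; inconclusive = mean inhibition at least 75% but some replicate below; inactive = mean inhibition below 75%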;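 note: 0% = median of neutral control wells and 100% = pilot-screen positive control compound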
LMP1 NFkB inh = EBV LMP1-driven NF-kappaB luciferase reporter inhibitors, primary screen, cell-based, luminescence, single point; 0.69% of 350,000 active; LMP1-induced NF-kappaB luciferase reporter cells; inhibition, % at 12.5 µM; in the data active = inhibition above about 41%; inconclusive = no clear call, values can overlap the other calls;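 note: 0% = neutral control wells and 100% = reference inhibitor control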
Peg3 promoter = Peg3 promoter-driven luciferase inhibitors, primary screen, cell-based, HeLa, luciferase luminescence. HeLa PEG-Prom luciferase reporter, overnight. inhibition, % at 20 µM. 1.7% of 360,000 active. AID 588405, 2011;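 active = inhibition of at least 50% at 20 µM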
CF NFkB conf = inhibitors of PAF-induced NF-kB signaling, retest, confirmation, cell-based, GFP fluorescence, single concentration; shares compounds with CF NFkB inh; KKLEB CF airway cells, overnight; inhibition, % at 5 µM; 64% of 1,300 active; in the data active = inhibition above about 40%;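 note: stimulus PAF is a Pseudomonas aeruginosa filtrate and not platelet activating factor; plate controls were DMSO wells with stimulus for no effect and unstimulated DMSO wells for full effect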
The depositor's hits bear a star; ? = inconclusive; . = no result given; ! = a repeat was not active.

SMILES | CF NFkB inh | KKLEB tox | MITF TRPM1 inh | Shn3 3UTR inh | LMP1 NFkB inh | Peg3 promoter | CF NFkB conf
CC(=O)Nc1cccc(-c2cc(NC(C)=O)c3ncc(-c4cccc(C(F)(F)F)c4)n3c2)c1 | -16 | 2 | . | 10 | . | 20 | .
Cc1cc(Br)cn2c(Cc3ccsc3)c(-c3ccc(Cl)cc3)nc12 | 50* | -2 | . | -12 | . | 46 | 13
CC1(C(=O)NS(=O)(=O)c2cccc(C#N)c2)CCN1C(=O)c1cccc2ccccc12 (centres undefined) | -7 | 2 | . | -40 | . | 7 | .
COc1cccc(-c2c(C(=O)N/N=C/c3sccc3C)nnn2-c2nonc2N)c1 | 50* | -10 | -15 | 0 | -36 | 39 | 35
CCCS(=O)(=O)NC(=O)C1(C)CCN(C(=O)Cc2ccc(F)cc2)C1 (centres undefined) | -7 | 2 | . | -8 | . | 10 | .
Cn1c(Sc2ccc(Br)cc2)c(C=O)c2ccccc21 | 67* | -12 | 11 | 20 | 10 | 37 | 98*
O=C(NNc1ccccc1Br)C(O)(c1cccc(C(F)(F)F)c1)c1cccc(C(F)(F)F)c1 | 57* | -47 | 19 | 54 | -5 | 54* | 83*
Cc1nc2ccccn2c1C(=O)/C=C/c1cccc([N+](=O)[O-])c1 | 71* | 1 | 71* | -40 | 32 | 102* | 2
C#CCOCCOCCOCCNc1nc(N2CCN(C(=O)CCCCCCCCCCNC(=O)[C@H](CO)n3cc(CCCSC)nn3)CC2)nc(N2CCN(C(=O)CCCCCCCCCCNC(=O)[C@H](CCCCN)n3cc(CCO)nn3)CC2)n1 | 5 | 5 | 7 | -15 | 4 | 15 | .
CCNC(=O)N1CCN(CCCC(c2ccc(F)cc2)c2ccc(F)cc2)CC1 | 12 | 2 | -3 | 1 | -2 | -9 | .
O=S(=O)(CC(CN1CCCC1)N1CCCC1)c1ccc2ccccc2c1 (centres undefined) | 62* | -31 | 76* | 15 | -2 | 80* | 86*
CC(NC(=O)c1ccc([N+](=O)[O-])o1)C1CC2CCC1C2 (centres undefined) | 62* | -9 | 50 | 12 | -4 | 41 | 25
O=C(NCCN1CCN(Cc2ccccc2)CC1)c1ccc(CS(=O)(=O)c2c(Cl)cccc2Cl)o1 | -1 | 5 | . | -8 | 1 | 11 | .
Cc1cc(N2CCN(c3ccc(C(F)(F)F)cc3[N+](=O)[O-])CC2)c2ccccc2n1 | 4 | 1 | 10 | 53 | 5 | 10 | .
Cc1ccc(-c2cccc(C(=O)NCc3ccccc3)n2)c2ccccc12 | 53* | -13 | 3 | 3 | -3 | 16 | 31
O=C(CCS(=O)(=O)c1ccccc1)N(CCCN1CCOCC1)c1nc2ccccc2s1 | 73* | -22 | -35 | -27 | -14 | 108* | 55*
CC(=O)Oc1ccc(N(C(C)=O)S(=O)(=O)c2ccc(Cl)cc2)c2ccccc12 | 86* | -12 | 17 | 2 | 14 | 4 | 70*
Cc1ccc(CNc2ncnc3ccc(-c4ccoc4C)cc23)o1 | 74* | -5 | . | 31 | . | 18 | 97*
CCC(COC)Oc1cc(NCc2ccccc2)c2ncn(C(C)C)c2c1 (centres undefined) | 66* | -15 | 6 | 21 | 9 | 0 | 20
CN(C)CCN1CCN(C2CN(CCc3ccccc3)S(=O)(=O)C2)CC1 (centres undefined) | 0 | 3 | . | 11 | . | 2 | .
Cc1c2ccncc2cc2c1[nH]c1ccccc12 | 55* | -46 | -41 | 34 | -24 | 50 | 21
Cc1nnc(NC(=O)c2ccc(N3CCCC3=O)cc2)s1 | -10 | -23 | -87 | -50 | -23 | -119 | .
O=[N+]([O-])c1cc(S(=O)(=O)NCCN2CCOCC2)ccc1Sc1nnnn1-c1ccccc1 | 73* | -3 | 79* | 8 | -11 | 42 | 19
COc1ccc(-c2nc3ccc(C)cn3c2Cc2ccccc2)cc1OC | -21 | -2 | . | 22 | . | -4 | .
CCOC1=C2CN(S(=O)(=O)c3ccc(C)cc3)[C@H](c3cccc(Cl)c3)C[C@@H]2N(S(=O)(=O)c2ccccc2[N+](=O)[O-])[C@H](c2ccccc2)C1 | -6 | 13 | . | 14 | . | 15 | .
SMILES | CF NFkB inh | KKLEB tox | MITF TRPM1 inh | Shn3 3UTR inh | LMP1 NFkB inh | Peg3 promoter | CF NFkB conf
CCN(CC)CCCNc1nc2cc(OC)c(OC)cc2c2nc(-c3ccccc3)nn12 | -110 | -5 | -2 | -23 | -12 | -8 | .
CC(C)Oc1cc(F)ccc1-c1cc(C(=O)NCCc2ccncc2)[nH]n1 | -5 | -9 | . | 10 | . | -1 | .
CCCS(=O)(=O)NC(=O)C1(C)CCCN(C(=O)c2c(-c3ccccc3)noc2C)C1 (centres undefined) | -74 | 0 | . | 12 | . | 11 | .
NS(=O)(=O)c1ccc(CCNC(=O)c2ccc(C#CC3(O)CCCCC3)cc2)cc1 | 81* | 3 | 11 | 6 | -3 | 87* | 80*
CCOC(=O)c1ccc(NC(=O)COc2ccc(CNCCO)cc2OCC)cc1 | 11 | -11 | -5 | 2 | -7 | -7 | .
CCCCNC(=O)C1(C)CCN1C(=O)c1cccc(OC(F)(F)F)c1 (centres undefined) | -1 | 0 | . | 11 | . | -5 | .
Cc1nc([N+](=O)[O-])c(Sc2nc3ccc([N+](=O)[O-])cc3[nH]2)n1Cc1ccccc1 | 70* | -50 | -6 | 47 | 2 | 0 | 55*
O=C(c1cc(C2CC2)on1)N1CCN(C(c2ccccc2)c2ccccc2)CC1 | 4 | 21 | . | 7 | -27 | 0 | .
C=CCn1c(C)cc(C(=O)COC(=O)c2ccc(N)c([N+](=O)[O-])c2)c1C | 1 | -2 | -56 | -31 | -19 | -277 | .
CC1(C(=O)Nc2ccc3c(c2)OCO3)Cc2c(-c3cccc(C(N)=O)c3)ccnc2O1 (centres undefined) | 8 | -14 | . | 2 | . | 5 | .
CN(C)/C=C1\Oc2ccc3ccccc3c2C1=O | -20 | 0 | -66 | 27 | -28 | -265 | .
O=[N+]([O-])c1ccc2ncnc(N3CCN(Cc4ccc5c(c4)OCO5)CC3)c2c1 | 68* | 10 | 5 | 85 | 42* | 12 | 85*
C[C@H](O)CNC(=O)c1[nH]cnc1C(=O)N[C@@H](C)c1ccccc1 | 1 | -2 | . | -44 | -3 | 7 | .
O=C(c1ccc(S(=O)(=O)Cc2ccccc2F)c([N+](=O)[O-])c1)N1CCCC1 | 16 | -7 | 18 | -3 | 9 | 8 | .
CCOC(=O)C1=CN(Cc2ccco2)S(=O)(=O)NC1CC (centres undefined) | -6 | 7 | 4 | -23 | -6 | -1 | .
CC[C@@]1(c2cccc(C)c2)C(=O)N(C(=O)OC)N1C(=O)OC | 54* | -25 | 46 | -11 | 5 | 17 | 22

Source: PubChem BioAssay
